# Laboratory results reported in PubChem BioAssay AID720513 (Broad Institute, 2013).
# In all, about 2,100 compounds went through this assay and about 480 (23%) were called active. About 5% were inconclusive and are not listed.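 Rule for the calls: active = fitted curve reaches 40% activation at or below the top valid concentration, in every replicate test; inconclusive = replicate tests disagree on the call; inactive = the rest, including activity in the opposite direction.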 The list is a sample of the results. A call without a number means that no potency is given here. Potency and affinity values are given separately.
# Experiment: PGC1a acetylation increase, cellular AlphaLISA – cell-based, cherry-picked samples, set 6, dose response (AID 720513);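 note: cells made to overexpress flag tagged PGC1a plus GCN5 acetyltransferase by viral infection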
# Conditions: U2OS PGC1a acetylation AlphaLISA, overnight, 0 = neutral, -100 = inhibitor control; series mostly up to 19.5 µM
row,SMILES,outcome
1,Cc1cccc(C)c1NC(=O)C(NC(=O)c1ccccn1)c1ccc([N+](=O)[O-])cc1 (stereo unspecified),inactive
2,CCOC(=O)CC1C(=O)NCCN1S(=O)(=O)c1ccc(C)cc1 (stereo unspecified),inactive
3,CCCCCC(=O)N1C[C@H](n2cc(-c3ccc(F)cc3)nn2)[C@@H](O)C[C@@H]1c1ccc(C)cc1,inactive
4,CCOC(=O)C1=C(CS(=O)(=O)c2ccccc2)NC(=O)NC1c1ccc(O)c(OC)c1 (stereo unspecified),inactive
5,OC[C@@H]1[C@H](c2ccc(C#CC3CCCC3)cc2)[C@H]2CN(CCC(F)(F)F)CCCCN12,inactive
6,CO[C@H]1CN(C)C(=O)c2cc(NC(=O)NC(C)C)ccc2OC[C@H](C)N(Cc2ccc(-c3ccccn3)cc2)C[C@@H]1C,inactive
7,CCCS(=O)(=O)N1CCCC(C(=O)NCCCOC(C)C)C1 (stereo unspecified),inactive
8,Cc1nnc(NC(=O)CSc2ncc(-c3ccccc3)[nH]2)s1,inactive
9,Cc1ccc(-c2nc(NC(=O)c3nn(C)cc3[N+](=O)[O-])sc2C)cc1,inactive
10,CO[C@H]1CN(C)C(=O)c2ccc(NS(=O)(=O)c3ccccc3)cc2OC[C@@H](C)N(C(=O)NC(C)C)C[C@@H]1C,inactive
11,O=C(c1cc(Cl)ccc1Cl)N1CCc2ccccc21,inactive
12,O=C(O)c1ccccc1C(=O)N1CCN(C(=O)c2ccccc2Cl)CC1,inactive
13,O=C(c1ccccc1Cl)N1CCNCC1,inactive
14,C[C@H](CO)N1C[C@H](C)[C@@H](CN(C)Cc2cncnc2)Oc2cc(C#CC3CC3)ccc2S1(=O)=O,inactive
15,O=C(COn1nnc2ccc(Cl)cc21)NC12CC3CC(CC(C3)C1)C2,inactive
16,CC(C)(C)OC(=O)NCCc1nnc(SCc2ccc(Cl)cc2)o1,inactive
17,CCOc1ccccc1OCCn1nnc2ccccc21,inactive
18,OC(CN1c2ccccc2Sc2ccccc21)Cn1nnc2ccccc21 (stereo unspecified),inactive
19,CN1C[C@H](C(=O)N[C@]2(C)O[C@@]3(O)[C@@H]4CCCN4C(=O)[C@H](Cc4ccccc4)N3C2=O)CC2c3cccc4[nH]cc(c34)C[C@H]21 (stereo partly specified),inactive
20,O=C(Nc1cccc(F)c1)N1C[C@@H]2N[C@H](C1)C2c1ccc(-c2ccc(F)cc2)cc1 (stereo partly specified),inactive
21,C[C@H](CO)N1C[C@H](C)[C@H](CN(C)S(C)(=O)=O)Oc2ncc(-c3cc4ccccc4o3)cc2C1=O,inactive
22,O=C(Nc1nc2ccccc2[nH]1)c1ccc(Cl)c(S(=O)(=O)N2CCCC2)c1,inactive
23,CC(C)[C@H](NC(=O)NCc1cccs1)C(=O)O,inactive
24,CCOc1ccnc(OCC)c1Br,inactive

row,SMILES,outcome
1,C[C@@H]1CN([C@H](C)CO)C(=O)c2cc(NS(C)(=O)=O)ccc2O[C@@H]1CN(C)S(=O)(=O)c1ccc(Cl)cc1,inactive
2,CCN1CCN(Cc2ccc(NC(=O)c3ccc(C)c(NC(=O)c4c[nH]c5cc(C(F)(F)F)ccc5c4=O)c3)cc2C(F)(F)F)CC1,inactive
3,Cc1ccccc1S(=O)(=O)NCC[C@@H]1CC[C@@H](NC(=O)C2CCOCC2)[C@H](CO)O1,inactive
4,COCCSc1ccccc1C(=O)Nc1cc(C)on1,inactive
5,Cn1nnnc1SC1CC(=O)N(c2ccccc2)C1=O (stereo unspecified),inactive
6,CN(C)C(=O)c1ccc(-c2ccc([C@@H]3[C@H]4CN(C(=O)CC5CC5)CC(=O)N4[C@H]3CO)cc2)cc1,inactive
7,OC(c1ccc(Cl)cc1Cl)C(Cc1cccnc1)n1cncn1 (stereo unspecified),inactive
8,OC(c1cc(-c2ccc(Cl)cc2)nc2ccccc12)C1CCCCN1 (stereo unspecified),inactive
9,COc1ccc2c(c1)sc1nc(-c3ccccc3)cn12,inactive
10,COc1ccc2c3c(n(C)c2c1)[C@H](CO)NCC31CCN(Cc2cc(F)ccc2F)CC1,inactive
11,Cc1ccc(C(=O)NNC(=O)c2cccc(Br)c2)cc1,inactive
12,Cc1ccccc1NC(=O)CC1c2ccccc2CC(C)(C)N1C (stereo unspecified),inactive
13,Cc1ccc(S(=O)(=O)N2CCN(C(=O)CSc3nc4ccccc4c(=O)[nH]3)CC2)c(C)c1,inactive
14,Cc1cc(C)c2nc(N3CCCC(C(=O)N4CCC(C(N)=O)CC4)C3)sc2c1 (stereo unspecified),inactive
15,O=C1c2ccccc2-c2c1cccc2C(=O)N1CCN(C(=O)c2ccco2)CC1,inactive
16,Cn1nc(-c2ccccc2F)c2cc(C(=O)N3CCN(C(=O)c4ccco4)CC3)sc21,inactive
17,O=C(COc1ccccc1)N1CCN=C1SCc1ccccc1,inactive
18,CCN1CCN(c2nnc(-c3ccccc3)c3ccccc23)CC1,inactive
19,CN1CCN(C(=O)c2sc(=S)n(-c3ccccc3)c2N)CC1,inactive
20,Cc1cc(C)cc(C(=O)Nc2ccc3[nH]c(=O)[nH]c3c2)c1,inactive
21,COc1cccc(N2CCN(c3ncnc4c3[nH]c3ccc(F)cc34)CC2C)c1 (stereo unspecified),inactive
22,C=CCOc1ccccc1CNc1ccc2[nH]c(=O)[nH]c2c1,inactive
23,O=C(C[C@H]1C=C[C@H](NC(=O)Nc2ccc(C(F)(F)F)cc2)[C@@H](CO)O1)NCc1ccccn1,inactive
24,COc1ccc(S(=O)(=O)N2CCN(C(=O)c3cccs3)CC2)cc1OC,inactive

row,SMILES,outcome
1,O=C(Cc1ccccc1)N1N=C(c2ccncc2)CC1(O)C(F)(F)F (stereo unspecified),inactive
2,CC(=O)c1cccc(-n2nnnc2SCC(=O)NNC(=O)C(C)C)c1,inactive
3,C[C@H](CO)N1C[C@H](C)[C@H](CN(C)S(=O)(=O)c2ccc(F)cc2)Oc2ncc(-c3cccc(C(=O)N(C)C)c3)cc2C1=O,inactive
4,Cc1nonc1NC(=O)CSc1nc(C2CCCCC2)nc2ccccc12,inactive
5,CC(C)(CO)CNc1ccn2nccc2n1,inactive
6,O=C(CSC1=NS(=O)(=O)c2ccccc2N1)Nc1ccc(F)cc1,inactive
7,Cc1cccc(C)c1NC(=O)CS(=O)CC(=O)Nc1ccc(F)cc1F (stereo unspecified),inactive
8,O=C1C=CCCN1C(=O)/C=C/c1cccc(Br)c1,inactive
9,Cn1nnnc1Sc1ncnc2scc(-c3ccc(C#N)cc3)c12,inactive
10,O=C(c1cccs1)N(Cc1ccccn1)Cc1ccco1,inactive
11,COc1ccc2cc(CN(Cc3ccco3)C(c3nnnn3C3CCCCC3)C(C)C)c(=O)[nH]c2c1 (stereo unspecified),inactive
12,COCCN(C(=O)COC(=O)Cc1cccc(OC)c1)c1c(N)n(Cc2ccccc2)c(=O)[nH]c1=O,inactive
13,O=C1CCCc2ccccc2N1Cc1ccc(Cl)cc1Cl,inactive
14,CCOC(=O)CSc1nnc(-c2ccc(OC)cc2)n1CC,inactive
15,CCN(C(=O)CSc1nnc(-c2cccs2)n1N)c1c(N)n(Cc2ccccc2)c(=O)[nH]c1=O,inactive
16,CC1(C)CC2(CCO1)OC(=O)CC2C(=O)Nc1cccc2ccccc12 (stereo unspecified),inactive
17,CO[C@H]1CN(C)C(=O)c2cc(NC(=O)c3ccccc3F)ccc2OC[C@@H](C)N(C(C)=O)C[C@@H]1C,inactive
18,COc1ccc(C(=O)Nc2ccc3c4c(cccc24)CC3)cc1,inactive
19,CCN(CC)c1ccc(NC(=O)c2ccc(NC(=O)C3CCCO3)cc2)c(C)c1 (stereo unspecified),inactive
20,CC(C)CNC(=O)c1coc(=O)c(Br)c1,inactive
21,O=C(NCCN1CCOCC1)c1ccc(=O)oc1,inactive
22,O=C(OCCCN1CCCCC1)c1ccc(O)cc1,inactive
23,Cc1ccc(S(=O)(=O)N(C)c2ccc(OC(C)C(=O)N3CCCC3)cc2)cc1C (stereo unspecified),inactive
24,OC[C@@H]1[C@@H](c2ccc(C#CC3CCCC3)cc2)[C@H]2CN(CCC(F)(F)F)CCCCN12,inactive

row,SMILES,outcome
1,C[C@H]1CN([C@@H](C)CO)C(=O)c2cccc(NC(=O)Nc3ccc(C(F)(F)F)cc3)c2O[C@H]1CN(C)C(=O)Nc1cccc2ccccc12,inactive
2,C[C@@H]1CN([C@@H](C)CO)C(=O)c2ccccc2-c2ccccc2CO[C@@H]1CN(C)C(=O)Nc1cccc(Cl)c1Cl,inactive
3,C[C@@H]1CN([C@H](C)CO)C(=O)CCCn2cc(nn2)CO[C@@H]1CN(C)C(=O)Nc1cccc2ccccc12,inactive
4,Cc1cc2c(c(/C=C/C(=O)c3ccccc3)c1)OC1(C=C2)Oc2ccccc2C(=O)N1C (stereo unspecified),inactive
5,N#Cc1c(N)c(C(=O)c2ccccc2)n2ccccc12,inactive
6,CSc1n[nH]c(NCc2ccccc2)n1,inactive
7,CC1(C)CC(=O)C=C(NCc2ccco2)C1,inactive
8,COC1(C)CN(Cc2ccccc2Br)[C@H](/C=C/c2ccccc2)[C@H](Cc2ccccc2)O1 (stereo partly specified),inactive
9,CCn1nccc1C(=O)Nc1ccccc1OC,inactive
10,CCOc1ccccc1NC(=O)c1ccc2ccccc2c1,inactive
11,C[C@@H]1CN([C@H](C)CO)C(=O)c2cc(C3=CCCCC3)cnc2O[C@@H]1CN(C)Cc1ccccc1,inactive
12,COc1ccc(C(CC(=O)Nc2ccccn2)N2Cc3ccccc3C2=O)cc1 (stereo unspecified),inactive
13,c1ccc(-c2cc(-c3ccccc3)n3ncnc3n2)cc1,inactive
14,CC(C)NC(=O)Nc1ccc2c(c1)C(=O)N([C@@H](C)CO)C[C@H](C)[C@@H](CN(C)C(=O)CCC(F)(F)F)OCCCC[C@@H](C)O2,inactive
15,C[C@H]1CN([C@@H](C)CO)S(=O)(=O)c2ccc(C#Cc3cccnc3)cc2O[C@@H]1CN(C)CC1CCOCC1,inactive
16,COc1cc(NC(=O)NCc2ccco2)ccc1-c1ccc(NC(=O)NCc2ccco2)cc1OC,inactive
17,Cc1noc(C)c1NC(=O)N[C@H]1C=C[C@H](CC(=O)NCc2ccc(Cl)c(Cl)c2)O[C@H]1CO,inactive
18,CN1C(=O)c2ccccc2C(C(=O)O)C1c1cccc([N+](=O)[O-])c1 (stereo unspecified),inactive
19,CCOC(=O)C1(Cc2cccc(F)c2)CCN(Cc2c(C)nn(CC)c2C)CC1,inactive
20,CCOC(=O)C1(Cc2cccc(F)c2)CCN(Cc2ccc(COC)o2)CC1,inactive
21,C[C@@H]1CN([C@@H](C)CO)C(=O)Cc2cc(NC(=O)CCC(F)(F)F)ccc2O[C@H]1CN(C)S(C)(=O)=O,inactive
22,Cn1nnnc1Sc1ncnc2scc(-c3ccc[nH]3)c12,inactive
23,Oc1ccc2ccccc2c1CN1CCCCC1,inactive
24,Cn1c(CCN2CCCCC2)nc2cc(NS(=O)(=O)c3ccccc3)ccc21,inactive
